GAA850 FXN act – frataxin GAA850 promoter activation; HEK293 lucGAA850 FXN promoter luciferase reporter, 24 h; percent of 10 µM SAHA response; activation, % at 6 µM; 360,000 tested, 0.56% active; AID 540364;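 active = activation above the average of all compounds screened plus 3 SD, cutoff fixed separately per campaign, cut at about 7.5% in these data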
Hsp70 act – switches on Hsp70 transcription; HeLa Hsp70 promoter luciferase reporter, luminescence; scaled: vehicle 0, proteasome-inhibitor control 100%; 200,000 tested, 0.04% active; activation, % at 10 µM; AID 1203;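 active = activation above the mean across all tested compounds plus 3 SD, cutoff set per campaign, cut at about 5.5% in these data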
HIF activator – HIF pathway transcriptional activation. U2OS HRE-luciferase reporter, luminescence; normalized: DMSO 0%, desferrioxamine 100%. 300,000 tested, 0.32% active. activation, % at 7.5 µM (by protocol). AID 1910;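 active = mean activation of at least 10% of the iron chelator positive control signal, with at least half of replicates also reaching 10%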
SMARCA2 act – SMARCA2 function activation, primary screen; MG213 cells, MMTV-luciferase reporter, dexamethasone, overnight; activation, % at 9.1 µM; 370,000 tested, 1% active; in the data active = activation above about 7.8%
GalR3 antagonist – antagonists of human GalR3. HEK293 GalR3-CNG cAMP membrane potential fluorescence; galR3 body fused to GalR1 C-terminus. inhibition, % at 3 µM. 360,000 tested, 0.44% active;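 active = inhibition above the screen-wide average plus 3 SD, cut at about 13% in these data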;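 also: forskolin and galanin both at EC90 stimulate the cells; cAMP rise reported by CNG channel membrane potential dye signal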
Target sequence (O60755 1-299 limits assumed): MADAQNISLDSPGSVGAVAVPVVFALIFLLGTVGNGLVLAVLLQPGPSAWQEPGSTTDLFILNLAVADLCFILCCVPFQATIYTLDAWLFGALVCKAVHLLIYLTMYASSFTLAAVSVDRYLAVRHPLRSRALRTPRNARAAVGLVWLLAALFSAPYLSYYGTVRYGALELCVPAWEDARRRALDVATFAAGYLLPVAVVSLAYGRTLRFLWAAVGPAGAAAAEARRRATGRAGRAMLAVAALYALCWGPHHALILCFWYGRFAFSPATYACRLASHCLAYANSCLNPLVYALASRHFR
GAA30 FXN cntr – GAA30 FXN promoter activation counter-screen | activation, % at 6 µM | shares compounds with GAA850 FXN act | 1,900 tested, 66% active | HEK293 lucGAA30 FXN promoter luciferase, 24 h; DMSO = 0%, 5 µM ipriflavone = 100%;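 active = mean activation above the mean of solvent-only control wells plus 3 SD, cut at about 22% in these data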;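 also: counterscreen of GAA850 promoter hits where activity marks nonselective or luminescence artifacts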
GAA850 confirm – confirmation of GAA850 frataxin (FXN) promoter activators | HEK293 lucGAA850 FXN promoter luciferase reporter, 24 h; 100% = activation by SAHA | shares compounds with GAA850 FXN act | 1,900 tested, 86% active | AID 588351 | activation, % at 6 µM;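 active = mean activation above a set limit taken from the primary screen, cut at about 8% in these data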
Large screens that a line does not name were inactive (follow-up assays come after a bar, where shown). Hits are enriched below; roughly 2.2% of the tested compounds scored in any of these assays.

COc1ccc(/C=N/NC(=O)CN2CCCC2)cc1	none (no result: Hsp70 act)
C=C1CCN([C@@H](CC(C)C)C(=O)Nc2ccc(OC)cc2)S(=O)(=O)c2ccccc21	GAA850 FXN act 14.2 (no result: Hsp70 act) | GAA30 FXN cntr 22.2 | GAA850 confirm 10.9
Cc1cc(-c2ccc(Cl)cc2)c(C#N)c(N)n1	GAA850 FXN act 8.2 | GAA30 FXN cntr inactive | GAA850 confirm 15.0
COc1ccccc1C(=O)C1Nc2ccccc2-c2nnc(SC)nc2O1 (stereo not given)	GAA850 FXN act 8.8 | GAA30 FXN cntr inactive | GAA850 confirm inactive
O=C1/C(=C\c2ccc(O)c(O)c2)N=C2CCCCCN12	GAA850 FXN act 9.8 (no result: Hsp70 act) | GAA30 FXN cntr 74 | GAA850 confirm 19
O=C(NC1=N[C@@]2(C=C3CCCCC3n3c(=O)n(-c4ccccc4)c(=O)n32)[C@H](Cc2ccccc2)N1Cc1ccccc1)c1ccccc1 (stereo not given in full)	none (no result: GAA850 FXN act, Hsp70 act, HIF activator, GalR3 antagonist)
CC(Oc1ccc2c(-c3ccccc3)cc(=O)oc2c1)C(=O)NCCCn1ccnc1 (stereo not given)	GAA850 FXN act 8.7 (no result: Hsp70 act) | GAA30 FXN cntr inactive | GAA850 confirm inactive
Cc1ccc(S(=O)(=O)N(C)C[C@@H]2OCc3ccccc3-c3c(n(C)c4ccccc34)C(=O)N([C@H](C)CO)C[C@@H]2C)cc1	GAA850 FXN act 12.8 (no result: Hsp70 act, HIF activator) | GAA30 FXN cntr inactive | GAA850 confirm 8.8
COc1cccc(C(=O)Oc2c(CN3CCOCC3)cc(Cl)c3cccnc23)c1	GAA850 FXN act 8.2 | GAA30 FXN cntr inactive | GAA850 confirm 8.3
COc1ccc(C(=O)N/N=C/c2ccc(OC)c(CN3CCCc4ccccc43)c2)cc1	GAA850 FXN act 9.3 | GAA30 FXN cntr inactive | GAA850 confirm inactive
Cc1ccc2nc(-c3ccc4c(c3)NC(=O)CO4)cn2c1	GAA850 FXN act 8.5 (no result: Hsp70 act) | GAA30 FXN cntr 98 | GAA850 confirm 30
Cc1ccc(S(=O)(=O)c2nc(S(C)(=O)=O)sc2N2CCCCCC2)cc1	none (no result: Hsp70 act)
CC1(C)C(=O)NCCN1C(=O)CCC(=O)O	GAA850 FXN act 7.9 | GAA30 FXN cntr inactive | GAA850 confirm inactive
CC(C)NC(=O)C1CCN(c2cncnc2)CC1	none (no result: GAA850 FXN act, Hsp70 act, HIF activator, GalR3 antagonist)
Cc1ccc2nc(/C=C/c3cccc(F)c3)ccc2c1	GAA850 FXN act 9.5 | GAA30 FXN cntr 101.4 | GAA850 confirm 30.1
CCOC(=O)C1=C(C(=O)OCC)C2N(Cc3ccc(C#N)cc3)c3ccccc3[C@@]23C[C@@H](C(=O)OC)N(S(=O)(=O)c2ccc(C#N)cc2)C3=N1 (stereo not given in full)	none (no result: GAA850 FXN act, Hsp70 act, HIF activator)
CN(C)Cc1nc2ccccc2c(=O)n1Cc1nc(C(C)(C)C)cs1	none (no result: HIF activator)
CC(C)OP(=O)(Nc1cccc2ccccc12)OC(C)C	GAA850 FXN act 12 | GAA30 FXN cntr 25 | GAA850 confirm 12
Cc1ccc(-c2cc3ccccc3nc2N2CCCC2)cc1	none
N#Cc1c(N)nc2c(c1-c1ccccc1)CCC2	GAA850 FXN act 8.2 | GAA30 FXN cntr 62 | GAA850 confirm 35
COc1ccccc1Cc1c(-c2cccc(Cl)c2)nc2c3ccccc3ccn12	none (no result: GAA850 FXN act, Hsp70 act, HIF activator)
Cc1nn2c3ccccc3nc2c2ccccc12	GAA850 FXN act 11.2 | GAA30 FXN cntr 75.3 | GAA850 confirm 31.0
CC(NC(=O)CSC(=S)N(C)C)C12CC3CC(CC(C3)C1)C2 (stereo not given)	GAA850 FXN act 9.4 (no result: HIF activator) | GAA30 FXN cntr 31.4 | GAA850 confirm 14.5
Cc1ccc(-c2cc3c(N=O)c4ccccc4c-3n[nH]2)cc1	none
CCN(C[C@H]1N[C@@](CC)(C(=O)OC)[C@H]2C(=O)N(Cc3ccccc3)C(=O)[C@@H]12)S(=O)(=O)c1ccc(OC(F)(F)F)cc1	GAA850 FXN act 11 (no result: Hsp70 act, HIF activator) | GAA30 FXN cntr inactive | GAA850 confirm 10
N#Cc1ccc(OC[C@@H](O)CN2CCC(C(O)(c3ccccc3)c3ccccc3)CC2)cc1F	none (no result: GAA850 FXN act, Hsp70 act, HIF activator, GalR3 antagonist)
O=C(NNC(=S)Nc1ccccc1)Nc1ccccc1	GAA850 FXN act 7.7 | GAA30 FXN cntr 36 | GAA850 confirm 11
CCN(C[C@H]1N[C@@](CC)(C(=O)OC)[C@H]2C(=O)N(Cc3ccccc3)C(=O)[C@@H]12)S(=O)(=O)c1ccc(-c2ccccc2)cc1	none (no result: Hsp70 act, HIF activator)
CCOc1ccc(Nc2cc3n(c(=O)n2)CCc2cc(OC)c(OC)cc2-3)cc1	none (no result: Hsp70 act)
COC(=O)[C@H]1C[C@@]2(N3CCCCC3)c3ccccc3N(C(=O)OC(C)(C)C)[C@H]2N1C(=O)OC(C)(C)C	none (no result: GAA850 FXN act, Hsp70 act, HIF activator, GalR3 antagonist)
COc1ccc(-c2nnc3sc(C4CCCCC4)nn23)cc1OC	GAA850 FXN act 8.8 | GAA30 FXN cntr inactive | GAA850 confirm 11
C=CCO[C@H]1CN(C(=O)OC)[C@@H]2C[C@H]1Oc1ccccc12	none (no result: GAA850 FXN act, Hsp70 act, HIF activator)
CC(C)OP(=O)(c1ccc(N(C)C)cc1)C(Nc1ccccc1)c1ccccc1 (stereo not given)	GAA850 FXN act 8.0 (no result: Hsp70 act) | GAA30 FXN cntr inactive | GAA850 confirm 12.7
C=C1CCN([C@@H](Cc2ccccc2)C(=O)NCCC(C)C)S(=O)(=O)c2ccccc21	GAA850 FXN act 8.0 (no result: Hsp70 act) | GAA30 FXN cntr inactive | GAA850 confirm inactive
COc1ccccc1-c1cc2nc(C)c(CCC(=O)NCc3ccc(F)cc3)c(C)n2n1	none (no result: Hsp70 act)
C[C@H](CO)N1C[C@H](C)[C@H](CN(C)S(=O)(=O)c2ccc(Cl)cc2)OCc2ccccc2-c2c(n(C)c3ccccc23)C1=O	GAA850 FXN act 12.3 (no result: Hsp70 act, HIF activator) | GAA30 FXN cntr inactive | GAA850 confirm 9.8
COC(=O)CC(=O)CC(NS(=O)(=O)c1ccc(C)cc1)c1ccccc1 (stereo not given)	none (no result: GAA850 FXN act, Hsp70 act, HIF activator)
COc1c(Cl)cc(Cl)cc1/C=N/NC(=O)c1nnn(-c2nonc2N)c1CN1CCC(C)CC1	none (no result: Hsp70 act)
CN(c1ccccc1)c1ccc(/C=C/[N+](=O)[O-])cc1	GAA850 FXN act 16.2 | GAA30 FXN cntr inactive | GAA850 confirm inactive
C=CC(=O)NC1CCCCN(C(C)C)C1=O (stereo not given)	none (no result: GAA850 FXN act, Hsp70 act, HIF activator, GalR3 antagonist)
COCCN1Cc2cc(C(=O)OC)c3c(c2C1=O)c1cc(F)ccc1n3S(=O)(=O)c1ccc(C)cc1	none (no result: GAA850 FXN act, Hsp70 act, HIF activator)
CCn1c(SCC(=O)Nc2ccccc2-c2ccccc2)nnc1-c1ccc(Cl)cc1	none (no result: GAA850 FXN act, Hsp70 act, HIF activator, GalR3 antagonist)
COc1ccc(C(=O)CSC#N)cc1OC	GAA850 FXN act 12.4 | GAA30 FXN cntr inactive | GAA850 confirm 32.5
COC(=O)C1=C(C)N(Cc2ccccc2C(F)(F)F)C(=NCc2ccc(OC)cc2)NC1c1ccc(F)cc1 (stereo not given)	none (no result: GAA850 FXN act, Hsp70 act, HIF activator)
Nc1c(C=C2C=CC(=O)C=C2)c(=O)nc2snc(SCc3ccccc3)n12	GAA850 FXN act 7.7 (no result: Hsp70 act) | GAA30 FXN cntr 59 | GAA850 confirm 15
COC(=O)C1CN(Cc2ccc(F)cc2)CCS(=O)(=O)N1Cc1cn(Cc2ccc(Cl)cc2)nn1 (stereo not given)	none (no result: GAA850 FXN act, Hsp70 act, HIF activator, GalR3 antagonist)
COc1ccc(-c2cn3cccnc3n2)cc1Br	none

Compound activity from PubChem.
